From PubChem BioAssay AID1159580 (chemical genetic matrix, 2015)
Out of some 5,500 compounds screened, about 2,000 (36%) were called active. Not shown: some 18% with an inconclusive outcome. Cut-off read from the data, not from the text of the source: active = normalized growth mostly below about 0.91 (no sharp cut-off); inconclusive = no clear call, values can overlap the other calls; inactive = mostly above about 0.92. The list shows a part of the results.

Assay: chemical genetic growth profiling, strain panel (AID 1159580);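 note: tested at 20 µM; growth read once vehicle control cultures reached saturation at 30 °C; 1 = growth at the plate median or of vehicle wells; lower values mean less growth of the strain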
Details: S. cerevisiae deletion strains, growth OD

Measured: normalized growth

C[N+](C)(CCCCCC[N+](C)(C)CCCN1C(=O)c2cccc3cccc(c23)C1=O)CCCN1C(=O)c2cccc3cccc(c23)C1=O
inactive: locus YAL040C, strain CLN3, stronger effect = lower value 0.984 | locus YCL061C, strain MRC1 (second series), stronger effect = lower value 1 | locus YDR150W, strain NUM1, stronger effect = lower value 1 | locus YDR363W, strain ESC2, stronger effect = lower value 0.986 | locus YER002W, strain NOP16, stronger effect = lower value 1.01 | locus YGR229C, strain SMI1, stronger effect = lower value 1 | locus YMR307W, strain GAS1, stronger effect = lower value 0.981 | locus YNL128W, strain TEP1, stronger effect = lower value 0.995 | locus YNL153C, strain GIM3, stronger effect = lower value 0.955 | locus YNL175C, strain NOP13, stronger effect = lower value 1.01 | locus YNL197C, strain WHI3, stronger effect = lower value 1.01 | locus YNL224C, strain SQS1, stronger effect = lower value 1 | locus YOR083W, strain WHI5 (second series), stronger effect = lower value 1.01 | locus YPL055C, strain LGE1, stronger effect = lower value 0.963 | locus YPL241C, strain CIN2, stronger effect = lower value 0.99

CC(C)(CCC(C)(C)N1C(=O)c2cccc3cccc(c23)C1=O)N1C(=O)c2cccc3cccc(c23)C1=O
active: locus YAR019C, strain CDC15, stronger effect = lower value 0.0987 | locus YBL105C, strain PKC1, stronger effect = lower value 0.0855 | locus YBR135W, strain CKS1, stronger effect = lower value 0.0899 | locus YBR136W, strain MEC1, stronger effect = lower value 0.107 | locus YBR160W, strain CDC28, stronger effect = lower value 0.0904 | locus YDL017W, strain CDC7, stronger effect = lower value 0.0866 | locus YDL028C, strain MPS1, stronger effect = lower value 0.0947 | locus YDL101C, strain DUN1, stronger effect = lower value 0.628 | locus YDL108W, strain KIN28, stronger effect = lower value 0.13 | locus YDL214C, strain PRR2, stronger effect = lower value 0.0867 | locus YDR052C, strain DBF4, stronger effect = lower value 0.308 | locus YDR054C, strain cdc34, stronger effect = lower value 0.227 | locus YDR226W, strain ADK1, stronger effect = lower value 0.509 | locus YDR477W, strain SNF1, stronger effect = lower value 0.0979 | locus YER123W, strain YCK3, stronger effect = lower value 0.103 | locus YER133W, strain GLC7, stronger effect = lower value 0.0935 | locus YFL029C, strain CAK1, stronger effect = lower value 0.0982 | locus YFR003C, strain YPI1, stronger effect = lower value 0.0904 | locus YFR019W, strain FAB1, stronger effect = lower value 0.0894 | locus YGR040W, strain KSS1, stronger effect = lower value 0.1 | locus YGR052W, strain FMP48, stronger effect = lower value 0.133 | locus YGR092W, strain DBF2, stronger effect = lower value 0.098 | locus YHR030C, strain SLT2, stronger effect = lower value 0.0982 | locus YHR079C, strain IRE1, stronger effect = lower value 0.116 | locus YHR082C, strain KSP1, stronger effect = lower value 0.129 | locus YHR205W, strain SCH9, stronger effect = lower value 0.213 | locus YIL147C, strain SLN1, stronger effect = lower value 0.0853 | locus YJL095W, strain BCK1, stronger effect = lower value 0.128 | locus YJL128C, strain PBS2, stronger effect = lower value 0.472 | locus YJL157C, strain FAR1, stronger effect = lower value 0.0837 | locus YJR066W, strain TOR1 (second series), stronger effect = lower value 0.12 | locus YJR066W, strain TOR1, stronger effect = lower value 0.123 | locus YKL048C, strain ELM1, stronger effect = lower value 0.104 | locus YKL067W, strain YNK1, stronger effect = lower value 0.0909 | locus YKL101W, strain HSL1, stronger effect = lower value 0.099 | locus YKL193C, strain SDS22, stronger effect = lower value 0.0977 | locus YKL203C, strain TOR2, stronger effect = lower value 0.116 | locus YLR113W, strain HOG1, stronger effect = lower value 0.166 | locus YLR133W, strain CKI1, stronger effect = lower value 0.0889 | locus YLR403W, strain SFP1, stronger effect = lower value 0.0154 | locus YML070W, strain DAK1, stronger effect = lower value 0.0999 | locus YMR001C, strain CDC5, stronger effect = lower value 0.0878 | locus YMR205C, strain PFK2 (second series), stronger effect = lower value 0.0998 | locus YMR277W, strain FCP1, stronger effect = lower value 0.104 | locus YNL006W, strain LST8, stronger effect = lower value 0.0921 | locus YNL020C, strain ARK1, stronger effect = lower value 0.0878 | locus YNL161W, strain CBK1, stronger effect = lower value 0.0843 | locus YNL183C, strain NPR1, stronger effect = lower value 0.13 | locus YNL207W, strain RIO2, stronger effect = lower value 0.508 | locus YNL222W, strain SSU72, stronger effect = lower value 0.095 | locus YNL307C, strain MCK1 (second series), stronger effect = lower value 0.0953 | locus YOL078W, strain AVO1, stronger effect = lower value 0.093 | locus YOL136C, strain PFK27, stronger effect = lower value 0.0923 | locus YOR061W, strain CKA2, stronger effect = lower value 0.1 | locus YOR119C, strain RIO1, stronger effect = lower value 0.118 | locus YOR231W, strain MKK1, stronger effect = lower value 0.13 | locus YOR329C, strain SCD5, stronger effect = lower value 0.0829 | locus YPL031C, strain PHO85, stronger effect = lower value 0.0976 | locus YPL153C, strain RAD53, stronger effect = lower value 0.101 | locus YPL204W, strain HRR25, stronger effect = lower value 0.0987 | locus YPL209C, strain IPL1, stronger effect = lower value 0.0859 | locus YPL256C, strain CLN2, stronger effect = lower value 0.134 | locus YPR025C, strain CCL1, stronger effect = lower value 0.0843 | strain NNK1, stronger effect = lower value 0.0956 | strain TSCII, stronger effect = lower value 0.0989
inactive: locus YDL132W, strain cdc53, stronger effect = lower value 0.971 | locus YJR016C, strain ILV3, stronger effect = lower value 0.976 | locus YPR111W, strain DBF20, stronger effect = lower value 0.92
